Test results taken from PubChem BioAssay (Tox21).
Records with an inconclusive call do not appear. The source made the active and inactive calls. Unless noted, calls follow the shape of the dose curve; as a rule, active = well fitted curve in the direction sought with a large enough effect in the repeat runs; inconclusive = weak or mixed curves; inactive = no such curve, though single readings can be large; an effect the other way counts as inactive or inconclusive.

Key:
[1] = qHTS assay to identify small molecule agonists of the vitamin D receptor (VDR) signaling pathway - cell viability counter screen (AID 743224); conditions: VDR-bla HEK293T viability, CellTiter-Glo luminescence, 16 h; series mostly up to 62.6 µM; also: nearly all actives have a fitted effect of over 50% in size
In short: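 Cells: VDR-bla, 2,000/well, settled 4 h. Treatment: compounds in DMSO, 16 h, 37C/5% CO2. Readout: CellTiter-Glo luminescence after 30 min RT.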

[2] = qHTS assay to identify small molecule antagonists of the vitamin D receptor (VDR) signaling pathway - cell viability counter screen (AID 743225); conditions: VDR-bla HEK293T viability, CellTiter-Glo luminescence, 16 h; series mostly up to 61 µM; also: nearly all actives have a fitted effect of over 50% in size
In short: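 Cells (VDR-UAS-bla HEK 293T) are plated, rested 4 h at 37C, dosed with compound and 3 nM final 1-alpha,25-dihydroxy vitamin D3, and incubated 16 h. Viability is taken from CellTiter-Glo luminescence in the reporter wells.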

[3] = qHTS assay to identify small molecule agonists of the NFkB signaling pathway - cell viability counter screen (AID 1159515; calls by dose curve; also: nearly all actives have a fitted effect of over 55% in size); conditions: NFkB-bla ME-180 viability, CellTiter-Glo luminescence, 5 h; series mostly up to 61 µM
In short: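 Cells are seeded (2,000 NFkB-bla ME-180 per well), rested overnight, and dosed with DMSO-dissolved compounds for 5 hr at 37 C. Viability is then read by CellTiter-Glo luminescence after 30 min at room temperature.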

[4] = qHTS assay to identify small molecule agonists of the endoplasmic reticulum stress response signaling pathway (AID 1159516; active = well fitted activation curve with a large enough effect in the signal ratio in the repeat runs, not every such curve was filed as active; the % refers to the signal ratio); conditions: ESRE-bla HeLa, ER stress beta-lactamase reporter, 5 h; series mostly up to 61 µM
In short: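 Cells are seeded at 1,500 per well and incubated overnight. Compounds in DMSO are added for 5 hr at 37 C, then beta-lactamase FRET substrate for 2 hr at room temperature, and fluorescence at 460 and 530 nm is measured.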

[5] = qHTS assay to identify small molecule agonists of the endoplasmic reticulum stress response signaling pathway - cell viability counter screen (AID 1159517; calls by dose curve;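 also: HeLa cells carrying an ER stress response element beta-lactamase reporter; nearly all actives have a fitted effect of over 50% in size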); conditions: ESRE-bla HeLa viability, CellTiter-Glo luminescence, 5 h; series mostly up to 61 µM
In short: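 In parallel with the ESRE reporter read, cytotoxicity was scored by CellTiter-Glo luminescence (30 min, room temperature) on HeLa ESRE-bla cells dosed for 5 hr.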

[6] = qHTS assay to identify small molecule antagonists of the retinoid-related orphan receptor gamma (ROR-gamma) signaling pathway - cell viability counter screen (AID 1159520); conditions: Tet-on RORgamma CHO cells viability, ATP luminescence, 16 h; series mostly up to 92.4 µM; also: nearly all actives have a fitted effect of over 50% in size
In short: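 Tet-on ROR gamma CHO cells were given compounds for 2 hr, then doxycycline hyclate at 1 uM final, and incubated 16 hr at 37 C. Viability was measured as ATP content by CellTiter-Glo luminescence.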

[7] = target: Nuclear receptor ROR-gamma (Homo sapiens) (UniProt P51449); assay: qHTS assay to identify small molecule antagonists of the retinoid-related orphan receptor gamma (ROR-gamma) signaling pathway (AID 1159521); conditions: Tet-on RORgamma CHO cells, RORE-luciferase, 16 h; series mostly up to 92.4 µM
In short: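 RORγ antagonism is scored from reduced reporter luminescence in Tet-on CHO cells. Induction used 1 uM final doxycycline hyclate for 16 h at 37 C, following a 2 h compound exposure.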

[8] = qHTS assay to identify small molecule agonists of the AP-1 signaling pathway - cell viability counter screen (AID 1159525; calls by dose curve; also: nearly all actives have a fitted effect of over 55% in size); conditions: ME-180 AP-1-bla cells viability, ATP luminescence, 5 h; series mostly up to 76.8 µM
In short: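 Same-well cytotoxicity counter screen of the Tox21 10K library in ME-180 cells. The readout is ATP-dependent luminescence after 5 h compound treatment. Data are normalised to DMSO and tetra n-octyl ammonium bromide controls.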

[9] = qHTS assay to identify small molecule agonists of the AP-1 signaling pathway (AID 1159526; calls by dose curve); conditions: ME-180 (cervical carcinoma) AP-1-bla reporter, beta-lactamase FRET ratio, 5 h; series mostly up to 76.8 µM
[10] = qHTS assay to identify small molecule agonists of the RXR signaling pathway - cell viability counter screen (AID 1159529); conditions: RXR-alpha-bla HEK293T viability, CellTiter-Glo, 16 h; series mostly up to 76.8 µM; also: nearly all actives have a fitted effect of over 50% in size
In short: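 Cell viability is measured by CellTiter-Glo luminescence, 30 min at room temperature, in wells already read for beta-lactamase. Engineered HEK 293T cells (RXR-alpha-UAS-bla) are dosed 16 hr at 37 C. Tetraoctyl ammonium bromide serves as positive control.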

[11] = qHTS assay to identify small molecule antagonists of the retinoid acid receptor (RAR) signaling pathway - cell viability counter screen (AID 1159551); conditions: C3RL4 cells viability, ATP luminescence (CellTiter-Glo), 6 h; series mostly up to 92.4 µM; also: nearly all actives have a fitted effect of over 35% in size
In short: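 Cells (C3RL4) are plated, incubated overnight, dosed with compound in DMSO, then given retinol at 1 uM final. After 6 h at 37 C, CellTiter-Glo is added and luminescence read following 30 min at room temperature.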

[12] = target: Retinoic acid receptor RXR-alpha (Homo sapiens) (UniProt P19793); assay: qHTS assay to identify small molecule agonists of the RXR signaling pathway (AID 1159527; calls by dose curve; also: nearly all actives have a fitted effect of over 35% in size); conditions: HEK293T RXRa-UAS-bla, beta-lactamase ratio, 16 h; series mostly up to 76.8 µM
Sequence of Retinoic acid receptor RXR-alpha (Homo sapiens) (P19793 whole entry, looked up): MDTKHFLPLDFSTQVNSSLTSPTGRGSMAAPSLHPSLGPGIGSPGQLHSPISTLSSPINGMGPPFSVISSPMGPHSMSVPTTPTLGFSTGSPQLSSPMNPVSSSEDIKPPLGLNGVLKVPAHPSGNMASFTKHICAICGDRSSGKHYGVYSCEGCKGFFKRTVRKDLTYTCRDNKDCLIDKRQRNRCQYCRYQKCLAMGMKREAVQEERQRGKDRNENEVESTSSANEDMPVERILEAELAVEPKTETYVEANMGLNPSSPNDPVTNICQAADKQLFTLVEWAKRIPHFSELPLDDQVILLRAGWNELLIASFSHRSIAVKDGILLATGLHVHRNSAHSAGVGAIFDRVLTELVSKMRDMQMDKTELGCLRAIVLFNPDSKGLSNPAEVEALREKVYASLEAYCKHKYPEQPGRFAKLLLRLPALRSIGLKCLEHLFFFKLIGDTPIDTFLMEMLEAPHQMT
In short: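 qHTS of the Tox21 10K library in GeneBLAzer RXR-alpha HEK 293T cells carrying a beta-lactamase reporter […]; 16 hr treatment, 9-cis retinoic acid as agonist control, FRET read-out.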

[13] = qHTS assay to identify small molecule agonists of the retinoic acid receptor (RAR) signaling pathway (AID 1159553); conditions: C3RL4 RARE luciferase reporter, agonist, 6 h; series mostly up to 73.3 µM
In short: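 Seed C3RL4 reporter cells at 1,000 per well and incubate overnight at 37 C. Add compounds in DMSO, incubate 6 hr. Add luciferase reagent, wait 30 min at room temperature, read luminescence.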

Measured: Potency

CN1CCC(=C2c3ccccc3CCc3cccnc32)CC1
inactive: [1] | [2] | [3] | [4] | [5] | [6] | [7] | [8] | [9] | [10] | [11]

CC1=CCC(O)(C(C)C)CC1 (centres undefined)
inactive: [1] | [2] | [3] | [4] | [5] | [6] | [7] | [8] | [9] | [10] | [11]

COc1cc(-c2ccc(=O)[nH]n2)ccc1OC(F)F
inactive: [1] | [2] | [3] | [4] | [5] | [6] | [7] | [9] | [12] | [10] | [11] | [13]
